Measurements published in PubChem BioAssay.
Calls of active or inactive are those of the source.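 The calls were made as follows, unless noted: active = inhibition above 20% together with a positive visual image hit; inconclusive = visual image hit but inhibition not above 20%; inactive = no visual image hit.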

Assays:
[1] = inhibitors of TNFa-induced NFkB p65 translocation, primary screen, imaging, HUVEC, MLSMR starter and 10KST1 sets (AID 438); settings: HUVEC TNFa-induced p65 nuclear translocation; cell count: measured here: nuclei count (cytotoxicity indicator), at 2.08 µM; inhibition: at 2 µM, stronger effect = higher value, 0% TNFa-plus-vehicle, 100% no-TNFa wells;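 also: compound added about 3h40 before a 20 min TNFalpha stimulation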;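 as to inhibition: signal is the nuclear over cytoplasmic p65 intensity ratio per well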
[2] = reduction of polyQ htt aggregates in cells – imaging, exon1htt(103Q)mCFP cells, high-content imaging, primary screen (AID 483;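 active = visual image review flags a hit and inhibition of aggregation exceeds 20%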;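 also: compound exposure lasted 3 days before fixation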;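 as to nuclei count: percent of the per-plate median nuclei count of sample wells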); settings: exon1htt(103Q)mCFP cell line, aggregate imaging, at 2 µM; inhibition of aggregation: stronger effect = higher value; nuclei count: measured here: cell count, toxicity
[3] = endothelial E-selectin expression blockers – imaging, HUVEC, immunofluorescence, MLSMR starter and 10KST1 sets, primary screen (AID 487;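 active = visually confirmed hit in the image check and inhibition above 20%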;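 as to inhibition: signal is fraction of cell area covered by stained E-selectin grains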;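 as to nuclei count: 100% = median nuclei count of all wells on the same plate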); settings: HUVEC TNFalpha-induced E-selectin immunofluorescence imaging, at 2 µM; inhibition: stronger effect = higher value; nuclei count: measured here: cell number, toxicity
[4] = target: Voltage-gated potassium channel subunit beta-2 (Rattus norvegicus) (UniProt P62483); test: inhibitors of rat Kvbeta2 reductase activity – biochemical, NADPH fluorescence, primary screen (AID 622;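 active = fluorescence slope higher than the sample average by over 3 SD, cut at about -0.22 in these data, passing the limit was not always enough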;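 also: slope of raw intensity against log time taken from 70 to 1610 s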); settings: recombinant KvBeta, 4-cyanobenzaldehyde reduction, at 10 µM, stronger effect = higher value
Chain of Voltage-gated potassium channel subunit beta-2 (Rattus norvegicus) (P62483 whole entry, looked up): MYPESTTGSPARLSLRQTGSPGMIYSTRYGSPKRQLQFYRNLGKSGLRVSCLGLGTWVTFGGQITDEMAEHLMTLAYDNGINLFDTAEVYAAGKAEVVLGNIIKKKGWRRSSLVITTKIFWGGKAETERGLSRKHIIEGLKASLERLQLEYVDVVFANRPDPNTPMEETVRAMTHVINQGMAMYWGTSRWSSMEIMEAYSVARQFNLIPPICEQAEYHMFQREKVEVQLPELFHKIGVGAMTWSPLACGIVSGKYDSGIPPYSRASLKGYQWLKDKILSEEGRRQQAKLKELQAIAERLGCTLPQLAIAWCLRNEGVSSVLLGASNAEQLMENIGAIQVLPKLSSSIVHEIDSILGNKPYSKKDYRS

[5] = target: Voltage-gated potassium channel subunit beta-2 (Rattus norvegicus) (UniProt P62483); test: enhancers of rat Kvbeta2 NADPH turnover – biochemical, NADPH fluorescence, primary screen (AID 623;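 active = NADPH fluorescence slope more negative than the mean of all samples by about 3 SD, 99.7% confidence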;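 also: fluorescence intensity change per second fitted from 20 to 320 s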); settings: Recombinant KvBeta, NADPH fluorescence decrease slope, 10 min; at 10 µM; stronger effect = lower value
[6] = target: Alpha-2C adrenergic receptor (Homo sapiens) (UniProt P18825); test: compounds altering alpha2C-coupled GIRK flux – cell-based, HEK293 alpha2C/GIRK1/2, thallium flux, primary screen (AID 624;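 active = fluorescence slope after compound addition differing from the mean of all screened samples at 99.7% confidence, in either direction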;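 also: slope of fluorescence ratio to pre-addition baseline per second over 15 to 24 s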); settings: thallium flux BTC fluorescence, at 10 µM, actives lie on both sides
Chain of Alpha-2C adrenergic receptor (Homo sapiens) (P18825 whole entry, looked up): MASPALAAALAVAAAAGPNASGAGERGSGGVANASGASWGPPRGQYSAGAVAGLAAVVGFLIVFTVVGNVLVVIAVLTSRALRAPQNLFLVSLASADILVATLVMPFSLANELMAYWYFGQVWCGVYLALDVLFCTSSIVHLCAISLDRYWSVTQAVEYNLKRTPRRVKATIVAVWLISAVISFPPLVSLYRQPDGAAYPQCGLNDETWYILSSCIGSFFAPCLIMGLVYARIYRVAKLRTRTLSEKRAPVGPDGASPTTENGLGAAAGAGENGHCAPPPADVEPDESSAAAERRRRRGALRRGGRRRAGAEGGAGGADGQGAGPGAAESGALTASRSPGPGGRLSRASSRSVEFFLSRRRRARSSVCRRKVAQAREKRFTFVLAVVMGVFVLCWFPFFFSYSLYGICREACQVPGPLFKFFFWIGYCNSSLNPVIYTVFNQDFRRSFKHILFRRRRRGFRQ

[7] = blockers of RIG-like receptor reporter activation – cell-based, Sendai virus stimulus, luciferase, 10K MLSCN set, TLR/RLR signaling modifier project, primary screen (AID 602276;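 active = inhibition at or above 50% at 10 µM; inactive = inhibition below 50%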;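 also: firefly luciferase from ISG56 promoter only with Renilla not read in this screen; 0% = Sendai virus plus DMSO and 100% = medium plus DMSO without virus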); settings: HEK293 RL24 IRF3 luciferase reporter, at 10 µM, stronger effect = higher value
[8] = TLR3 IRF3 reporter activation blockers – cell-based, poly I:C stimulus, luciferase, 10K MLSCN set, primary screen (AID 602277;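 active = inhibition of the reporter signal at or above 50%; inactive = inhibition below 50%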); settings: HEK293-TLR3 RL24 IRF3 luciferase reporter, at 10 µM, stronger effect = higher value

| Structure (SMILES) | cell count [1] | inhibition [1] | inhibition of aggregation [2] | nuclei count [2] | inhibition [3] | nuclei count [3] | fluorescence slope [4] | NADPH fluorescence slope [5] | slope [6] | inhibition [7] | inhibition [8] |
| --- | --- | --- | --- | --- | --- | --- | --- | --- | --- | --- | --- |
| CCc1ccccc1-n1c(SCC(=O)N2CCCC2)nnc1-c1ccccn1 | 484 | 2.5% (inactive) | -5.8% (inactive) | 116% | -11.2% (inactive) | 104% | -0.524 (inactive) | 5e-05 (inactive) | 0.00548 (inactive) | -2.19% (inactive) | 4.38% (inactive) |
| CCCC(C)c1nnc(NC(=O)C2CCCO2)s1 (stereo not drawn) | 575 | 0% (inactive) | -11.3% (inactive) | 97.6% | 9.1% (inactive) | 103% | -0.524 (inactive) | -4e-05 (inactive) | 0.00609 (inactive) | -3.58% (inactive) | -11.9% (inactive) |
| O=C(CCCC(=O)OCC(=O)NC1CCCC1)Nc1ccccn1 | 463 | 2.6% (inactive) | 1.1% (inactive) | 113% | -130% (inactive) | 179% | -0.6 (inactive) | -4.5e-05 (inactive) | 0.00354 (inactive) | 14% (inactive) | 17.5% (inactive) |
| COc1cccc(NC(=O)COC(=O)c2ccco2)c1 | 393 | -4% (inactive) | -17.7% (inactive) | 92.3% | -0.6% (inactive) | 122% | -0.47 (inactive) | 7.3e-06 (inactive) | 0.00724 (inactive) | 13.4% (inactive) | 20.6% (inactive) |
| CC1=C(C(N)=O)C(c2ccccn2)n2nc(SCc3ccccc3)nc2N1 (stereo not drawn) | 624 | 3.8% (inactive) | 3.9% (inactive) | 93% | 43.5% (inactive) | 86.4% | -0.316 (inactive) | -8.8e-05 (inactive) | 0.0057 (inactive) | -8.46% (inactive) | 0.00265% (inactive) |
| CSc1nc(=NC(C)=O)ss1 | 723 | -18.1% (inactive) | -0.1% (inactive) | 106% | 22.2% (inactive) | 110% | -0.528 (inactive) | -5.6e-05 (inactive) | 0.00608 (inactive) | 4% (inactive) | 8.14% (inactive) |
| CCOC(=O)C1=C(NC#N)OC(C)=C(C)C1c1ccc(O)cc1 (stereo not drawn) | 276 | 1% (inactive) | -12.7% (inactive) | 117% | 15.8% (inactive) | 100% | -0.487 (inactive) | -1.5e-05 (inactive) | 0.00651 (inactive) | 20.5% (inactive) | 18.3% (inactive) |
| CCS(=O)(=O)NCCc1cc2c(OC)ccc(OC)c2[nH]c1=O | 349 | -15.2% (inactive) | 12.1% (inactive) | 83.7% | 38.9% (inactive) | 95.1% | -0.488 (inactive) | -3.1e-05 (inactive) | 0.00489 (inactive) | 16.6% (inactive) | 26.4% (inactive) |
| CCN(CC)S(=O)(=O)c1ccc(S(=O)(=O)N(Cc2ccccn2)Cc2ccco2)cc1 | 322 | -0.8% (inactive) | -9.2% (inactive) | 112% | -68.2% (inactive) | 123% | -0.608 (inactive) | 6.2e-06 (inactive) | 0.00512 (inactive) | 6.58% (inactive) | 18.5% (inactive) |
| CCOc1cc(S(=O)(=O)N2CCC(Cc3ccccc3)CC2)c(OCC)cc1-n1cnnn1 | 517 | 1.9% (inactive) | -5.6% (inactive) | 103% | -119% (inactive) | 178% | -0.613 (inactive) | 9.5e-06 (inactive) | 0.0103 (inactive) | -0.144% (inactive) | 10.4% (inactive) |
| N#CCCCCn1c(-c2cncs2)nc2ccccc21 | 431 | 14.1% (inactive) | 3.5% (inactive) | 101% | 22.2% (inactive) | 107% | -0.385 (inactive) | -4.5e-05 (inactive) | 0.00375 (inactive) | 14.5% (inactive) | 15.9% (inactive) |
| COC(=O)c1ccccc1NS(=O)(=O)c1ccc(F)cc1 | 609 | 2.4% (inactive) | -3% (inactive) | 99.4% | -22.1% (inactive) | 114% | -0.523 (inactive) | -3.8e-05 (inactive) | 0.00602 (inactive) | 9.83% (inactive) | 17.7% (inactive) |
| Nc1nnn(Cc2ccccc2)n1 | 885 | 8.7% (inactive) | 5.4% (inactive) | 114% | -20.6% (inactive) | 114% | -0.566 (inactive) | -2.4e-05 (inactive) | 0.00494 (inactive) | 0.136% (inactive) | 99.3% (active) |
| COc1ccc(C)cc1-n1c(N)c(C#N)c(C#N)c1-c1ccc(OC)c(OC)c1OC | 676 | -3.9% (inactive) | 16.9% (inactive) | 86% | -9.7% (inactive) | 105% | -0.537 (inactive) | 2.9e-05 (inactive) | 0.00611 (inactive) | 12% (inactive) | 32.6% (inactive) |
| C=CCOC(=O)CCC(=O)Nc1cc(OC)nc(OC)n1 | 653 | -12.9% (inactive) | -1.7% (inactive) | 109% | -0.8% (inactive) | 116% | -0.422 (inactive) | -4.9e-06 (inactive) | 0.00745 (inactive) | 12.4% (inactive) | 19.2% (inactive) |
| O=C(CCc1nc2ccccc2s1)OCC(=O)N1CCN(C(=O)c2ccco2)CC1 | 641 | -7.6% (inactive) | -0.7% (inactive) | 100% | -126% (inactive) | 128% | -0.584 (inactive) | -2.7e-05 (inactive) | 0.00548 (inactive) | 14.9% (inactive) | 24.8% (inactive) |
| Cc1ccc2c(c1)N(CC(=O)N1CCCCC1c1cccnc1)C(=O)CO2 (stereo not drawn) | 442 | 2.2% (inactive) | 4.1% (inactive) | 104% | -48.3% (inactive) | 104% | -0.345 (inactive) | -6.9e-05 (inactive) | 0.0057 (inactive) | -2.12% (inactive) | 17.4% (inactive) |
| CCn1c(=O)cc(OCC(=O)Nc2nc(C)cs2)c2ccccc21 | 809 | -1.7% (inactive) | -24.7% (inactive) | 90.4% | -54.6% (inactive) | 125% | -0.525 (inactive) | -3.4e-05 (inactive) | 0.00615 (inactive) | 7.74% (inactive) | 32.8% (inactive) |
| Cn1c(=O)c2c(nc(NCc3ccccc3)n2CCCc2ccccc2)n(C)c1=O | 759 | -1.6% (inactive) | 5.6% (inactive) | 101% | -77.1% (inactive) | 121% | -0.521 (inactive) | -1.3e-05 (inactive) | 0.00474 (inactive) | 16.3% (inactive) | 26.8% (inactive) |
| Cc1nc(NC2=NCN(CC3CCCO3)CN2)nc2ccccc12 (stereo not drawn) | 346 | -11.7% (inactive) | 28.4% (active) | 84.3% | 29% (inactive) | 98.5% | -0.548 (inactive) | -8.4e-06 (inactive) | 0.00499 (inactive) | 15.3% (inactive) | 28.6% (inactive) |
| CC(=O)C1=C(C)Nc2ncnn2C1c1cccc(OCc2ccccc2)c1 (stereo not drawn) | 610 | 0% (inactive) | 2.1% (inactive) | 103% | -51.7% (inactive) | 122% | -0.559 (inactive) | 4.9e-06 (inactive) | 0.0069 (inactive) | 11.8% (inactive) | 29% (inactive) |
| CC(=O)n1cc(-c2ccncc2)c2ccccc21 | 474 | -5% (inactive) | 22.9% (inactive) | 69.3% | -74.9% (inactive) | 106% | -0.57 (inactive) | -1.3e-05 (inactive) | 0.00696 (inactive) | -5.39% (inactive) | 11.5% (inactive) |
| O=C(CCN1C(=O)C2C3C=CC(C3)C2C1=O)Nc1c(F)cc(F)cc1Br (stereo not drawn) | 827 | -6.6% (inactive) | 16.5% (inactive) | 95.3% | -21.9% (inactive) | 120% | -0.587 (inactive) | -6.8e-05 (inactive) | 0.00666 (inactive) | -0.108% (inactive) | 11.7% (inactive) |
| Cc1ccc(NC(=O)C2CCCN(S(=O)(=O)c3cnc[nH]3)C2)cc1C (stereo not drawn) | 626 | 1.6% (inactive) | 11.8% (inactive) | 106% | -102% (inactive) | 134% | -0.527 (inactive) | -2.9e-05 (inactive) | 0.00769 (inactive) | 20.9% (inactive) | 6.37% (inactive) |
| CCOC(=O)C1=C(C)NC2=C(C(=O)CC(C)(C)C2)C1c1ccc(N(C)C)cc1 (stereo not drawn) | 368 | -7.9% (inactive) | 26.1% (inactive) | 104% | -27.4% (inactive) | 116% | -0.491 (inactive) | -8.1e-05 (inactive) | 0.00676 (inactive) | -2.32% (inactive) | 2.28% (inactive) |
| O=S(=O)(NC1CCCC1)c1ccc(S(=O)(=O)N2CCc3ccccc32)cc1 | 395 | 0% (inactive) | 8.6% (inactive) | 102% | -13.9% (inactive) | 97.5% | -0.589 (inactive) | -1.9e-05 (inactive) | 0.00513 (inactive) | 5.42% (inactive) | -11.7% (inactive) |
| O=C(Nc1ccc(Cl)cc1C(=O)O)c1ccc2c(c1)C(=O)N(Cc1ccco1)C2=O | 366 | 0.3% (inactive) | -2.8% (inactive) | 105% | -34.4% (inactive) | 119% | -0.493 (inactive) | -4.3e-05 (inactive) | 0.00498 (inactive) | 23.5% (inactive) | 28.2% (inactive) |
| Cc1nnc(SCc2ccccc2)n1N | 465 | 2.9% (inactive) | -11.7% (inactive) | 101% | -16.8% (inactive) | 119% | -0.494 (inactive) | -4.1e-05 (inactive) | 0.00525 (inactive) | 16.3% (inactive) | 16.6% (inactive) |
